# PrPC surface inh: cell surface PrPC inhibition, primary TR-FRET screen. P04156. actives 0.43% (n = 370,000). inhibition, % at 13.8 µM. TR-FRET read-out; in the data active = inhibition above about 24%; note: 0% = median of the test wells and 100% = reference compound wells
# TcdB inh: TcdB glycohydrolase inhibition. P18177. TcdB glycohydrolase enzymatic assay, plate reader. inhibition, % at 9.99 µM. actives 0.24% (n = 350,000). AID 652162; in the data active = inhibition above about 10%
# FBA Mtb inh: Mtb fructose-bisphosphate aldolase inhibition; actives 2.3% (n = 360,000); inhibition, % at 1 µM; purified M. tuberculosis FBA, fluorescence read-out; P9WQA3;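 note: 0% = vehicle and 100% = reference inhibitor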
# Yp Topo-I inh: Y. pestis Topo-I inhibition via cleavage products. actives 0.064% (n = 360,000). activity, % at 10 µM. Y. pestis Topo-I cleavage product accumulation, plate reader; in the data active = activity above about 50%, passing the limit was not always enough
# GDH-TPI counter-1: GDH-TPI coupled enzyme inhibition counter-screen; GDH-TPI coupled enzyme counterscreen, NADH absorbance; inhibition, % at 4.8 µM; AID 588335; actives 1.2% (n = 360,000); in the data active = inhibition above about 30%;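 note: 0% = DMSO wells and 100% = wells lacking the enzyme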
# Mtb FBA inh conf: Mtb FBA inhibition, confirmed | actives 78% (n = 5,600) | shares compounds with FBA Mtb inh | purified M. tuberculosis FBA, fluorescence read-out | inhibition, % at 1 µM;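 note: 0% = vehicle wells and 100% = reference inhibitor wells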
# GDH-TPI counter-2: inhibits GDH-TPI coupling enzymes, flagging Mtb FBA hits. shares compounds with FBA Mtb inh. GDH-TPI coupled enzyme counterscreen, fluorescence. inhibition, % at 1 µM. actives 81% (n = 5,600). AID 652141; in the data active = inhibition above about 10%
# Active calls of the source: *; / = no result given; + = active, no number. In the library only some 3.2% were active in any assay of this set; here they are far more common. Cut-off read from the data, not from the text of the source, unless noted: active = inhibition above about 27%; inactive = the rest.
SMILES,PrPC surface inh,TcdB inh,FBA Mtb inh,Yp Topo-I inh,GDH-TPI counter-1,Mtb FBA inh conf,GDH-TPI counter-2
CC(C)NC(=O)Nc1cccc2c1O[C@@H](CN(C)C(=O)NC1CCCCC1)[C@@H](C)CN([C@@H](C)CO)C2=O,/,0,/,/,/,/,/
COC(=O)c1cn(C[C@@H](Cc2ccccc2)NC(=O)Nc2ccccc2)nn1,/,0,/,/,/,/,/
Cc1noc(C)c1NC(=O)Nc1cccc2c1O[C@H](CN(C)Cc1ccc(C(=O)Nc3ccccc3N)cc1)[C@H](C)CN([C@H](C)CO)C2=O,/,-1,/,/,/,/,/
C/C=C/c1ccc2c(c1)O[C@@H](CN(C)C(=O)CN1CCOCC1)[C@H](C)CN([C@H](C)CO)S2(=O)=O,/,0,/,/,/,/,/
c1ccc(CNc2cnccn2)cc1,3,/,69*,5,14,108*,93*
Cn1nc(-c2ccccc2)c2cc(C(=O)O)sc21,10,0,49*,-6,8,1,0
COCCCNC(=O)Cc1c(C)c2c(cc(C)c3c(C(C)(C)C)coc32)oc1=O,-2,1,36*,42,7,62*,54*
NC(=S)N/N=C/c1cccc(Br)c1,-8,2,-3,3,10,/,/
COc1ccc2oc(C(=O)OCC(=O)NCCc3ccccc3)c(C)c2c1,0,3,32*,1,8,58*,43*
CC(C)(O)[C@H](O)COc1c2occc2cc2ccc(=O)oc12,-2,1,5,-8,8,/,/
O=C(Cc1cccs1)N1CCN(c2ccccn2)CC1,7,/,29*,-6,-2,54*,43*
O=C(CN1C(=O)c2cccc3cccc(c23)C1=O)N1CCOCC1,-30,-24,29*,4,0,46*,39*
CCN(CC(=O)NCc1ccc(F)cc1)C(=O)/C=C/c1cc(OC)ccc1OC,-1,0,45*,15,16,+,194*
COc1ccc2c3c([nH]c2c1)[C@H](CO)N(C(=O)NC(C)C)CC31CCN(C(=O)c2cnccn2)CC1,/,1,/,/,/,/,/
CCOC(=O)c1sc2nc(CC(=O)OC)nc(NCc3ccc(F)cc3)c2c1C,-14,/,32*,5,17,+,148*
COc1ccc2c3c([nH]c2c1)[C@H](CO)N(C(=O)c1ccncc1)CC31CCN(C(=O)CC2CC2)CC1,/,2,/,/,/,/,/
CCOc1ccc(-c2nnc(-c3ccco3)o2)cc1OCC,-6,/,74*,-2,8,130*,119*
CC(C)NC(=O)N(C)C[C@@H]1OCCCC[C@H](C)Oc2ccc(NS(=O)(=O)c3cccs3)cc2C(=O)N([C@H](C)CO)C[C@@H]1C,/,0,/,/,/,/,/
C[C@@H]1CN([C@@H](C)CO)C(=O)c2cc(NS(=O)(=O)c3ccc(Cl)cc3)ccc2O[C@@H](C)CCCCO[C@@H]1CN(C)Cc1ccc(C(=O)O)cc1,/,0,/,/,/,/,/
CN1C(=O)c2cc(NC(=O)C3CC3)ccc2OC[C@@H]2O[C@H](CC(=O)NC3CCC3)CC[C@H]21,/,-6,/,/,/,/,/
CNC[C@@H]1Oc2c(NC(=O)Nc3ccc(C(F)(F)F)cc3)cccc2C(=O)N([C@@H](C)CO)C[C@@H]1C,/,1,/,/,/,/,/
CN1C(=O)c2cc(NC(=O)NCc3ccccc3)ccc2OC[C@@H]2O[C@@H](CC(=O)NCC3CCCCC3)CC[C@H]21,/,-2,/,/,/,/,/
O=C(C[C@@H]1C=C[C@H](NC(=O)C2CC2)[C@@H](CO)O1)Nc1ccccc1,/,0,/,/,/,/,/
O=C(NCc1ccccc1)c1ccc(CO)cc1,-4,/,/,/,/,/,/
CC(C)NC(=O)COc1ccc2c(c1)C(=O)CC(C)(C)O2,4,0,71*,3,9,+,186*
SMILES,PrPC surface inh,TcdB inh,FBA Mtb inh,Yp Topo-I inh,GDH-TPI counter-1,Mtb FBA inh conf,GDH-TPI counter-2
N#Cc1cccc(-c2ccc3c(c2)[C@@H]2[C@@H](CCN2C(=O)C2CCCCC2)[C@H](CO)N3)c1,/,0,/,/,/,/,/
OC[C@@H]1CCCN1Cc1cn(-c2ccccc2)nc1-c1ccc2c(c1)OCO2,-9,0,29*,-4,23,54*,35*
CC(C)Cc1nc(N2CCN(C(=O)c3ccco3)CC2)c(C#N)c2c1CCCC2,1,1,9,3,5,/,/
Cn1nc(/C=C/c2ccccc2)ccc1=O,-3,1,31*,-13,0,64*,56*
N#Cc1c(OCC(=O)c2ccccc2)nc2c(c1-c1ccco1)CCc1ccccc1-2,-6,/,12,-3,3,/,/
Cc1oc2cc(O)ccc2c(=O)c1-c1cnn(-c2ccccc2)c1,12,/,41*,4,14,+,+
CCn1cc(C(=O)O)c(=O)c2cc(F)c(N3CCN(S(=O)(=O)c4ccc(NC(C)=O)cc4)CC3)cc21,-2,0,50*,11,12,-4,-3
CCOC(=O)CCc1c(C)c2ccc(OC3CCCCC3=O)cc2oc1=O (configuration not stated),5,4,109*,7,5,151*,132*
O=C(O)c1cccc(Nc2nc(-c3cc4ccccc4oc3=O)cs2)c1,2,1,28*,-6,20,84*,72*
CC(=O)N(C)C[C@@H]1Oc2ncc(-c3cncnc3)cc2C(=O)N([C@H](C)CO)C[C@@H]1C,/,0,/,/,/,/,/
CCCNC(=O)N1CC2(CCN(CC3CCCC3)CC2)c2c(n(C)c3cc(OC)ccc23)[C@@H]1CO,/,-7,/,/,/,/,/
Cc1ccc(S(=O)(=O)Oc2ccc(/C=N/N=C3/NC(=O)C(CC(=O)O)S3)cc2)cc1 (configuration not stated),-5,0,1,5,22,/,/
O=C(O)c1cnc2ccccc2n1,-9,/,33*,-10,5,62*,43*
CCCN(CC(=O)Nc1ccccc1C)C(=O)CCCOc1ccc(Br)cc1,1,-2,38*,15,-3,-2,-4
C#CCOc1ccc2c(C)cc(=O)oc2c1,-1,1,40*,1,7,64*,44*
O=c1c2ccccc2nc2ccccn12,-8,-1,109*,9,1,163*,151*
CC1CCCN(C(=O)CSc2nc3ncccc3[nH]2)C1 (configuration not stated),0,-1,1,2,6,/,/
COC(=O)c1cn(-c2ccccc2)nc1-c1ccccc1,-7,/,36*,6,-8,73*,56*
COCCNC(=O)C[C@@H]1CC[C@@H]2[C@H](COC[C@@H](O)CN2Cc2cccc(-c3ccncc3)c2)O1,/,-10,/,/,/,/,/
C=C(Cl)COc1ccc2c(CC)cc(=O)oc2c1,10,1,28*,15,8,+,+
O=C(N/N=C/c1cccc(OC2CSC2)c1)c1ccccc1O,0,/,-4,1,25,/,/

# Source: PubChem
